Results on 58 compounds are retold here after PubChem BioAssay AID449762 (Southern Research Specialized Biocontainment Screening …, 2010).

The whole screen tested about 330,000 compounds, of which about 1,900 (0.58%) were called active. Roughly 4% stayed inconclusive and do not appear here. Only a sample is shown. Results with a measured potency or affinity are listed apart. Unmarked numbers belong to inactive results. Rule as the data show it: inconclusive = inhibition above about 70% without an active follow-up result; inactive = below that.

The nature of this test: M. tuberculosis growth inhibition, HTS (AID 449762).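 Also: bacterial growth assessed after seven days of incubation.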 The following applies: M. tuberculosis H37Rv growth inhibition, 7H9 media; at 25 µM; stronger effect = higher value.
Turning to `Cc1c(NC(=O)CC2NC(=O)NC2=O)c(=O)n(-c2ccccc2)n1C` (stereo not drawn), the inhibition – broadly, the relative decrease from the control value, in per cent – was 4.59%.

Take `Cc1ccc(NC(=O)CSc2nc(N)cc(=O)[nH]2)cc1S(=O)(=O)N1CCCCCC1`: the inhibition was -1.26%. Consider `Cc1ccc(C(=O)NNS(=O)(=O)c2ccccc2[N+](=O)[O-])cc1`, for which the inhibition was 4.03%.

`Cc1ccc(S(=O)(=O)NNC(=O)c2ccc(O)cc2)cc1`: the inhibition was 9.92%. Then `C#CC[N+]1(C)C2CCC1CC(O)C2` (stereo not drawn), with 6.2%; and `COC(=O)/C(=C\c1c(OC)cc(OC)cc1OC)C(=O)c1ccc2c(c1)OCO2`, with 17%. The result for `CCN1C(=O)CSc2ccc(C(=O)NCc3ccccc3)cc21` reads -4.41%. The result for `CC(=O)O/C(=C\c1cn(C(C)=O)c2ccccc12)C(=O)O` reads -13.8%.

Regarding `CC(=O)n1cc(C=C2C(=O)NC(=O)NC2=O)c2ccccc21`, the inhibition was 6.36%. The result for `Cc1oc(-c2ccc(Cl)cc2)nc1CS(=O)CC(=O)NC1CCCC1` (stereo not drawn) reads -1.04%; that for `COc1cccc(N=Nc2c(N)[nH]n3c(=O)cc(-c4ccccc4)nc23)c1`, 54.1%; that for `Nc1[nH]n2c(=O)cc(-c3ccccc3)nc2c1N=Nc1ccc(S(N)(=O)=O)cc1`, 6.74%. The result for `Cc1ccc(CNc2nc3ccccc3n3cnnc23)cc1` reads -11.5%; that for `CCc1ccc(Nc2oc(C)cc(=O)c2C(C)=O)cc1`, 70%. Consider `C/C(=N\N=C(/N)SC1CC(=O)N(c2ccccc2)C1=O)c1cccs1` (stereo not drawn), for which the inhibition is -5.01%. Then `C/C(=N\N=C(/N)SC1CC(=O)N(c2cccc(Cl)c2)C1=O)c1cccs1` (stereo not drawn), with 15.1%; and `O=C(C1CC=CCC1)N1CCC(CO)(Cc2ccc(Cl)cc2)CC1` (stereo not drawn), with 14.7%. For `CCCCNc1nc(Nc2ccc(C)c(Cl)c2)c2cnn(C)c2n1`, the inhibition was 10.1%. The result for `CCCNc1nc(Nc2ccc(C)c(Cl)c2)c2cnn(C)c2n1` reads 14.2%; that for `CC(C)(C)/C(Cn1cncn1)=N\OC(=O)Nc1ccc(Cl)cc1`, 11.8%; that for `CN(Cc1nccs1)C(=O)CC1C(=O)NCCN1Cc1ccc(-c2ccccc2)cc1` (stereo not drawn), -5.55%.

As for `Cc1nc2cc(C(=O)N3CCC4(CC3)OCCO4)ccc2n1-c1ccc(Br)cc1`, the inhibition is 9.84%.

On to `COC(=O)CSc1nc(N2CCOCC2)c2c(c1C#N)CC(C)(C)OC2`, for which the inhibition is 4.99%. Then `CC(C)OC(=O)CSc1nc(N2CCOCC2)c2c(c1C#N)CC(C)(C)OC2`, with 35.4%. The result for `Cc1ccc(N(C(=O)Cn2nnc(-c3ccc(F)cc3)n2)C(C(=O)NC(C)(C)C)c2ccncc2)cc1` (stereo not drawn) reads 7.5%; that for `C#Cc1ccc(CN2CCN(Cc3ccsc3)C(CCO)C2)cc1` (stereo not drawn), -1.98%.

For the compound `N#CCCN(C(=O)COC(=O)CNC(=O)c1ccc(-c2ccccc2)cc1)c1ccc(F)cc1`, the inhibition was 67.5%. The result for `CCCCc1ccc(/C(C)=N/NC(=O)C2CCCC2)cc1` reads -4.47%.

As for `C/C(=N\NC(N)=S)c1ccccc1`, the inhibition was 0.26%. The result for `Cc1ccccc1C(=O)Nc1cccc(N)c1` reads -3.59%; that for `Cc1ccc(S(=O)(=O)NCCCCCC(=O)Nc2c(C)n(C)n(-c3ccccc3)c2=O)cc1`, -4.12%; that for `CCCCN(C(=O)c1c(C)noc1C)c1c(N)n(CCC)c(=O)[nH]c1=O`, -2.29%.

Turning to `Cc1ccc(/C=C/C(=O)Nc2ccc(S(=O)(=O)Nc3onc(C)c3C)cc2)cc1`, the inhibition was -4.61%. The result for `COCCNC(=O)/C(C#N)=C/c1c(N2CCN(c3cccc(Cl)c3)CC2)nc2c(C)cccn2c1=O` reads 8.89%; that for `COCCCNC(=O)/C(C#N)=C/c1c(N2CCN(c3ccccc3)CC2)nc2c(C)cccn2c1=O`, 4.49%; that for `CCOc1ccc(NC(=O)/C(=C\c2ccc(OC(C)=O)c(OC)c2)NC(C)=O)cc1`, 4.59%.

In the case of `Cc1ccc(-c2nc(CS(=O)CC(=O)NCCN3CCCCC3C)c(C)o2)cc1` (stereo not drawn), the inhibition is -3.03%. Then `CN(C)/N=C/C=C1\CC/C(=C\c2ccc(Br)cc2)C1=O`, with 3.13%; and `CC(C)c1ccc(/C=C2\CC/C(=C\C=N\N(C)C)C2=O)cc1`, with -3.15%; and `Cc1cc(-n2nc(C)cc2C)nc(N)n1`, with -2.23%. The result for `CCOC(=O)c1c(-c2ccc(F)cc2)csc1NC(=O)CN1C(=O)NC2(CCCCC2C)C1=O` (stereo not drawn) reads 4.04%.

Regarding `COc1ccc(/C=C/c2c(-c3ccc(OC)cc3)oc3ccccc23)cc1`, the inhibition was -5.2%. Then `COc1ccc(/C=C/c2c(-c3ccc(OC)cc3)oc3cccnc23)cc1`, with -6.31%; and `COc1ccc(C2C3=C(CC(C)(C)CC3=O)Nc3c2c(=O)n(C)c(=O)n3C)cc1OC` (stereo not drawn), with -2.26%; and `O=C(Cc1ccc([N+](=O)[O-])cc1)NCc1ccccc1Cl`, with 0.6%. For `CCOC(=O)Cc1csc(NC(=O)CSc2nnc(-c3ccncc3)n2Cc2ccco2)n1`, the inhibition is 2.42%. The result for `CC(C)c1onc(C(=O)N2CCN(c3ccccc3)CC2)c1[N+](=O)[O-]` reads -4.37%. The result for `Cc1ccc(SCC(=O)OCC(=O)N(CCC#N)c2ccccc2)cc1C` reads 27.2%; that for `Cc1ccc(N(CCC#N)C(=O)COC(=O)c2cc(C)oc2C)cc1`, -1.99%; that for `CC1(c2ccc3ccccc3c2)NC(=O)N(CC(=O)N2CCN(Cc3ccccc3)CC2)C1=O` (stereo not drawn), -2.77%. The result for `Cc1cc(NC(=O)c2cccnc2)ccc1NC(=O)c1cc2ccccc2o1` reads 5.9%. Take `Cc1cc(-c2c(C)[nH]n(-c3ccccc3)c2=O)n(-c2ccccc2)n1`: the inhibition was -6.21%. Then `Cc1[nH]n(-c2ccccc2)c(=O)c1-c1ccccc1`, with 2.82%; and `O=C(Cc1ccc(Cl)cc1)N/N=C/c1cccc(O)c1`, with 9.69%; and `CCc1ccc(N=C2NC(=O)/C(=C/c3cc(OC)c(OC)c(OC)c3)S2)cc1`, with 6.19%. With `COc1cc(/C=C2\SC(=Nc3ccc(O)cc3)NC2=O)cc(OC)c1O`, the inhibition is 2.36%.

Consider `COc1cccc(NC(=O)Nc2cc(C(=O)O)ccc2C)c1`, for which the inhibition was 16.4%. With `O=C(CC1(O)C(=O)N(Cc2ccccc2Cl)c2ccccc21)c1ccco1` (stereo not drawn), the inhibition was 7.75%.
